The source of these data is PubChem BioAssay AID565 (University of Pittsburgh Molecular Library Screening Center, 2006).

Hit rate of the full screen: of about 65,000 compounds, about 1,200 (1.8%) were called active. Shown is part of a subset that was picked to be rich in actives. Values without a mark were called inactive. Cut-off read from the data, not from the text of the source: active = inhibition above about 50%; inactive = the rest.

The experiment has as its target Gag-Pol polyprotein (Human immunodeficiency virus type 1 group M subtype B (isolate HXB2)) (UniProt P04585). In words: HIV-1 RT RNase H inhibitors, primary screen, biochemical, fluorescence (AID 565). The settings on record: RT-RNase H RNA/DNA duplex cleavage, at 10 µM, stronger effect = higher value.
In the case of `CCOC(=O)N1CCN(CC(=O)c2c(C)[nH]c3ccccc23)CC1`, the inhibition – broadly, the relative decrease from the control value, in per cent – was -4.83%.
To `Cc1cnc(NC(=O)CSc2nnc(-c3ccccc3)n2Cc2ccccc2)s1` belongs -0.4%; to `O=C(CC1Nc2ccccc2NC1=O)Nc1ccccc1` (stereo not drawn), -4.38%.
Consider `CN1CCC2(CC1)NC(=O)NC2=O`, for which the inhibition is -0.41%.
On to `CCOC(=O)c1sc(=S)n2c1[nH]c(=O)c1ccc(C(=O)OC)cc12`, for which the inhibition is 93.6% (active).
As for `O=P(O)(CN1CCCCC1)CN1CCCCC1`, the inhibition is -5.45%.
For `Oc1ccc(-c2csc(Nc3cccnc3)n2)cc1`, the inhibition is 34.2%.
In the case of `O=C(NC1CCCCC1)N1CCc2[nH]c3ccccc3c2C1`, the inhibition is -1.26%.
Consider `Cc1csc(NC(=O)NC2(C(F)(F)F)Oc3ccccc3O2)n1`, for which the inhibition was 74.1% (active).
On to `COc1ccc(N2CCN(C(=O)CSc3nnc4ncccn34)CC2)cc1`, for which the inhibition was 2.76%.
To `Cc1ccc(NC(=O)c2nc[nH]c2C(=O)N2CCCCC2)c(C(=O)c2ccccc2)c1` belongs 2.94%.
With `CCOc1cc(S(=O)(=O)NCc2ccc3c(c2)OCO3)ccc1F`, the inhibition is -4.32%.
Consider `CCCCCOC(=O)NCCOC(=O)Nc1ccc(C(=O)OCC)cc1`, for which the inhibition is -14%.
With `COc1ccc(CCNC(=O)CSc2nnc(CNC(=O)c3cccs3)o2)cc1OC`, the inhibition was 4.42%.
Regarding `CCOC(=O)N1CCN(C(=O)c2cc3c(-c4ccc(Cl)cc4)nn(C)c3s2)CC1`, the inhibition is -13.4%.
Regarding `O=C(CCSCCc1ccccn1)Nc1nccs1`, the inhibition was -23.9%.
Regarding `O=C(Nc1ccc(-c2nnc(-c3ccccc3)o2)cc1)C1CCCO1` (stereo not drawn), the inhibition is 4.33%.
As for `N#Cc1ccc(OCCN2C(=O)NC3(CCSC3)C2=O)cc1` (stereo not drawn), the inhibition was -7.99%.
As for `O=C(Nc1nc(-c2ccc3c(c2)OCO3)cs1)c1ccncc1`, the inhibition was -9.11%.
To `Cc1cccc(-n2c(N)c(C(=O)N3CCN(C)CC3)sc2=S)c1` belongs 90.6% (active); to `O=C(O)C1CCCN(S(=O)(=O)c2cccc3cccnc23)C1` (stereo not drawn), -3.84%; to `CCOC(=O)CSc1nc2c(c(=O)n(C)c(=O)n2C)n1Cc1ccccc1F`, -12.1%.
`CN1CCN(C(=O)C2C3C=CC(C3)C2C(=O)O)CC1` (stereo not drawn): the inhibition is 0.5%.
Consider `O=P(O)(CP(=O)(c1ccccc1)c1ccccc1)c1ccccc1`, for which the inhibition is -16.3%.
For the compound `O=C(Nc1nccs1)C1CCCN1S(=O)(=O)c1cccc2cccnc12` (stereo not drawn), the inhibition was -30.1%.
To `Cc1noc(NS(=O)(=O)c2ccc(N3CC(O)=C(c4ccccc4)C3=N)cc2)c1C` belongs -3.39%; to `CC1=C(C(=O)Nc2ccccc2)C(c2cccs2)C(C#N)=C(SCC#N)N1` (stereo not drawn), 55.5% (active).
For `CCCc1nc2ccccc2c(=O)n1NC(=O)c1c(O)c2ccccc2[nH]c1=O`, the inhibition is -19.6%.
`Cn1c(CC(=O)Nc2ccccc2)nnc1SCC(=O)c1ccccc1`: the inhibition is 50.1% (active).
Regarding `c1ccc(CSc2nnc(-c3ccco3)n2Cc2ccccc2)cc1`, the inhibition was -24.3%.
Consider `O=C(Nc1ccc2c(c1)OCCO2)C1CCCN(c2ncccn2)C1` (stereo not drawn), for which the inhibition was 7.08%.
On to `CCOc1ncccc1C(=O)OCc1cn2cc(Cl)ccc2n1`, for which the inhibition is -19.9%.
To `Fc1ccc(OCc2nn3c(Cn4nnc5ccccc54)nnc3s2)cc1` belongs 77.8% (active).
Take `Cc1cccc(C(=O)Nc2ccc(CC(=O)O)cc2)c1`: the inhibition was -3.58%.
Turning to `Cc1nc2nc(COc3ccccc3)[nH]n2c(=O)c1C`, the inhibition was -3.44%.
Consider `CCN(Cc1ccccc1)C(=O)CSc1nc(C)cc2c1C(=O)OC2`, for which the inhibition is -15.7%.
With `Nc1scc(-c2ccncc2)c1Cl`, the inhibition was -13.4%.
For the compound `Cn1c(=O)[nH]c(=O)c2c1nc(N1CCCCCC1)n2CC(=O)c1ccccc1`, the inhibition is 1.85%.
On to `O=C(CN1C(=O)CSc2ncccc21)N1CCOCC1`, for which the inhibition was -4.9%.
Turning to `COc1cccc(NC(=O)CN(C)S(=O)(=O)c2ccc(C)cc2)c1`, the inhibition was -3.65%.
Consider `Cc1ccc(Cn2nnnc2CN2CCC(n3nnc4ccccc43)CC2)cc1`, for which the inhibition was 68.7% (active).
Regarding `CCCc1nnc(NC(=O)c2cc(OC)cc(OC)c2)s1`, the inhibition is 4.61%.
As for `CCOC(=O)N1CCC(NC(=O)c2cnn3ccccc23)CC1`, the inhibition was -4.53%.
To `COc1cc(C(=O)Nc2oc(-c3ccccc3)c(-c3ccccc3)c2C#N)cc(OC)c1OC` belongs 80% (active); to `CCCCn1c(SCc2ncc(-c3ccccc3)o2)nc2cc(S(N)(=O)=O)ccc21`, -15.2%; to `CCCC(NS(=O)(=O)c1ccc(OC)cc1)C(=O)O` (stereo not drawn), -5.87%.
Next, `O=C(c1ccccc1-c1ccccc1)N1CCOCC1`: 4.44%; `CCOc1cc(/C=N/O)cc(Br)c1OC`: -18.2%.
For the compound `Brc1ccc(Nc2c3c(nc4ncnn24)CCC3)cc1`, the inhibition is -1.42%.
Next, `CCOC(=O)CSC1=C(C#N)C(c2sccc2C)CC(=O)N1` (stereo not drawn): -2.34%; `Cc1cc(Nc2ccccc2)n(C(=O)c2ccc(N)cc2)n1`: -17.6%; `COc1ccc(C2C(C#N)=C(N)Oc3n[nH]c(C)c32)cc1CN1CCN(c2ccc(F)cc2)CC1` (stereo not drawn): -5.93%.
`COc1ccc(N2CCN(CCNC(=O)c3nnc(Cc4c(F)cccc4Cl)o3)CC2)cc1`: the inhibition was 4.44%.
Take `N#Cc1ccc(COC(=O)Cn2nnc(-c3ccccc3)n2)cc1`: the inhibition is -12.9%.
For the compound `Cc1nnc2sc(-c3ccco3)nn12`, the inhibition is 4.12%.
As to `O=C(Nc1cc(N2CCOCC2)ncn1)NC1(C(F)(F)F)Oc2ccc(Cl)cc2O1` (stereo not drawn), the inhibition was 62.3% (active).
`CCC(=O)Nc1sc(C(=O)N2CCCCC2)c(C)c1C#N`: the inhibition is 0.57%.
For `N#CCSc1nc2ccccc2c(=O)n1-c1ccccc1`, the inhibition was -15%.
Regarding `COc1ccc(OCCCC(=O)Nc2nnc(C3CCCO3)s2)cc1` (stereo not drawn), the inhibition is 8.11%.
As to `Cc1ccc(C(=O)COc2cccc(NC(=O)c3ccco3)c2)cc1`, the inhibition was 9.47%.
For the compound `N#Cc1ccccc1-n1c(N)c(C(=O)N2CCCC2)sc1=S`, the inhibition is 68% (active).
Turning to `O=C(Nc1ccc(Oc2ccccc2)cc1)c1ccco1`, the inhibition is -7.33%.
For `CCOc1ccc(N(CC(=O)OC)S(=O)(=O)c2c(C)noc2C)cc1`, the inhibition is -2.65%.
With `COc1cccc(-c2nnc(NC(=O)c3ccc(S(=O)(=O)N(CC(C)C)CC(C)C)cc3)o2)c1`, the inhibition is 65.7% (active).
With `CCN(CC)P(=O)(/C(Cl)=C\Nc1c(C)n(C)n(-c2ccccc2)c1=O)N(CC)CC`, the inhibition was -5.1%.
As to `O=S(=O)(c1ccc2ccccc2c1)N1CCN(S(=O)(=O)N2CCOCC2)CC1`, the inhibition is -6.43%.
To `CCCc1[nH]nc2c1C(c1ccc(OC)c(Cn3nc(C)c(Br)c3C)c1)C(C#N)=C(N)O2` (stereo not drawn) belongs 7.36%.
To `CCCCOC(=O)CNc1nnc(SCC(=O)OCC)[nH]c1=O` belongs 55.9% (active); to `CCN(C(=O)CSc1ncn[nH]1)c1cccc2ccccc12`, -10.7%.
For the compound `CCN1CCc2c(C#N)c(NCc3ccccc3)nc(NCCO)c2C1`, the inhibition is 10.1%.
Next, `COC(=O)C1=C(C)NC2=C(C(=O)c3ccccc32)C1c1ccc(-c2ccc(C(=O)O)cc2)o1` (stereo not drawn): 81.9% (active); `CCN(CC)CCN1C(=O)C(=O)/C(=C(/O)c2ccc(OC)c(OC)c2)C1c1ccccn1` (stereo not drawn): 5.17%.
For `NC(=O)C1CCN(C2OC(=O)c3ccccc32)CC1` (stereo not drawn), the inhibition was 2.61%.
As to `CCOC(=O)Cc1csc(NC(=O)Nc2ccccc2)n1`, the inhibition is -23.4%.
For the compound `COc1ccc(NC(=O)CN2CCN(S(=O)(=O)c3ccc(F)cc3)CC2)cc1Cl`, the inhibition is -9.57%.
Next, `COc1ccc(CCNC(=O)c2cc3sccc3n2C)cc1OC`: -5.6%; `Fc1ccc(-c2ccc(-c3nn4c(-c5ccco5)nnc4s3)o2)cc1`: 65.8% (active); `CCC(=O)N(Cc1cc2cc(OC)ccc2[nH]c1=O)c1ccccc1C`: -2.05%.
With `CCOC(=O)N1CCN(CC(=O)c2ccc3c(c2)CCN3)CC1`, the inhibition was 75.5% (active).
Next, `COCC(=O)Nc1nnc(COc2ccccc2)s1`: -3.37%.
As for `O=C(NCCCN1CCN(Cc2ccccc2)CC1)C1CCN(S(=O)(=O)N2CCCC2)CC1`, the inhibition is -16.5%.
As to `Cc1cccc(-n2c(N)cc(=O)nc2SC(C)C(=O)NC2CCCCC2)c1` (stereo not drawn), the inhibition was -4.66%.
For the compound `Cc1nc(C)c(C(=O)Nc2cccc(C)c2C)o1`, the inhibition is 52.9% (active).
Regarding `COc1ccccc1NC(=O)C1=C(C)NC2=C(C(=O)CCC2)C1c1ccc(C)o1` (stereo not drawn), the inhibition was -19.4%.
As to `O=c1cc(-c2ccccc2)nc(N2CCCCC2)[nH]1`, the inhibition was -11.7%.
Next, `Clc1ccc(C2CC(c3cccs3)n3ncnc3N2)cc1Cl` (stereo not drawn): -4.72%; `Cc1c(C(=O)CN2CCOCC2)[nH]c2ccccc12`: -6.56%.
Next, `O=C(c1ccc2c(c1)OCO2)N1CCNc2ccccc2C1`: -5.92%; `CCc1c(C)sc(NC(=O)c2ccc(Br)o2)c1C(=O)OC`: -67.1%; `COc1ccc(OCC(=O)N2CCOCC2)cc1`: -8.89%.
Regarding `Cc1ccnc(-n2sc3ccccc3c2=O)n1`, the inhibition was 84.5% (active).
For `O=C(CCn1c(=S)[nH]c2ccccc2c1=O)NCCCN1CCCC1=O`, the inhibition was -8.03%.
For the compound `Cc1nnc(NC(=O)CCC(=O)N2CCC(C)CC2)s1`, the inhibition is -0.8%.
On to `Fc1ccccc1OCCSc1nc2ccccc2o1`, for which the inhibition is -31.7%.
Consider `CCCc1nnc(NC(=O)CN2C(=O)c3ccccc3S2(=O)=O)s1`, for which the inhibition is 89.7% (active).
As for `COc1ccc(N2C(=O)CN=C2Nc2cccc(C)c2C)cc1OC`, the inhibition was 93.2% (active).
With `N#CCCn1cnc2ccccc21`, the inhibition was -0.17%.
For the compound `CCOc1ccccc1/C=c1\sc2nc(-c3ccco3)nn2c1=O`, the inhibition was 33.7%.
